Screening results as filed in PubChem.
The list is not random: actives were taken first. Their share in the collection is about 27%.
CYP2C19 inhib – blockers of cytochrome P450 2C19 activity – biochemical, luminescence, ADME assay, primary screen | CYP2C19 Supersomes, luciferin-H EGE luminescence, 30 min | AID 778, 2007 | P33261 | inhibition, % at 5 µM | hit rate 21% among 96,000;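 active = CYP2C19 inhibition above a set limit at 5 µM in the primary screen, cut at about 50% in these data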
CYP2C19 activ – human CYP2C19 activators, primary screen, biochemical, luminescence; Cytochrome P450 2C19 (Homo sapiens), P33261; recombinant CYP2C19, luciferin-H EGE luminescence; active compounds read high; 0 = fully inhibited enzyme, 1 = untreated enzyme; activation factor at 5 µM; 96,000 tested, under 10 active;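 active = activation factor of at least 2 at 5 µM in the primary screen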
CYP2C9 act – human CYP2C9 activators, primary screen, biochemical, luminescence; recombinant CYP2C9, luciferin-H conversion; active compounds read high; factor 1 = untreated enzyme, 0 = blocked; activation factor at 5 µM; hit rate 1.4% among 96,000; AID 1024, 2008;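 active = activation factor of 2 or more for CYP2C9 at a 5 µM dose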
Cav32 inh – Cav3.2 calcium influx blockers – cell-based, Fluo-4 calcium fluorescence, FDSS, MLSMR library, primary screen; Voltage-dependent T-type calcium channel subunit alpha-1H (Homo sapiens), O95180; Cav3.2-expressing cells; active compounds read low; B-score at 10 µM; hit rate 4% among 100,000;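 active = single-dose well whose peak fluorescence ratio is a statistical outlier from its plate by either plate-standardised score or position-corrected B-score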
CYP2C9 inhib – blockers of cytochrome P450 2C9 activity – biochemical, luminescence, ADME assay, primary screen | CYP2C9 Supersomes, luciferin-H conversion | P11712 | hit rate 20% among 96,000 | inhibition, % at 5 µM;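 active = blocking of liver enzyme CYP2C9 beyond about 50% at 5 µM, limit read from the data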
Of the large screens only hits and unclear results are named; the others gave an inactive call.

O=C(COC(=O)CN1C(=O)c2ccccc2C1=O)Nc1ccc(S(=O)(=O)N2CCCC2)cc1	none
Cc1cc(-n2c(C)cc(C(=O)COc3ccc4ccc(=O)oc4c3)c2C)no1	none
Fc1cccc(Cl)c1Cn1nnc(-c2ccc3c(c2)OCO3)n1	none
CCC(Sc1ncccc1C(=O)OC(C)C)C(=O)N1CCOCC1 (stereo not given)	none
COc1ccc2cc(CN(CCc3ccccc3)Cc3nnnn3CC3CCCO3)c(=O)[nH]c2c1 (stereo not given)	CYP2C9 inhib 63
NC(=O)/C(=C/c1ccco1)NC(=O)/C=C/c1ccccc1	none
N#CC1=C(SCC(=O)NC2CCCCC2)NC(=O)CC1c1ccco1 (stereo not given)	CYP2C19 inhib 72, CYP2C9 inhib 59 (no result: Cav32 inh)
COC(=O)NCc1cccc(CNC(=O)OC)c1	none
CCOC(=O)N1CCN(C(=O)c2ccc3c(SCC(=O)O)c4c(nc3c2)CCC4)CC1	none
COC(=O)[C@H](Cc1ccccc1)NC(=O)[C@@]1(C)C[C@@H]1[C@@H](NC(=O)OCc1ccccc1)c1ccccc1	none (no result: CYP2C19 inhib, CYP2C19 activ, CYP2C9 act, CYP2C9 inhib)
O=C(Nc1nn[nH]n1)C12CC3CC(CC(C3)C1)C2	none
CCCN1C2CCCC1CC(NC(=O)Nc1ccc(C(C)C)cc1)C2 (stereo not given)	Cav32 inh -4.9 (no result: CYP2C19 inhib, CYP2C19 activ, CYP2C9 act, CYP2C9 inhib)
CCCc1cc(-c2nc(N)ncc2-c2ccc3c(c2)OCCCO3)c(O)cc1OC	CYP2C9 inhib 68
CCOC(=O)N1CCN(c2c(NCc3ccc(Cl)cc3)c(=O)c2=O)CC1	CYP2C9 inhib 64
CCN(CC)C(=O)CSc1nc2ccccc2c(=O)n1CC	none
Cc1c(Cl)cccc1NC(=S)NCc1ccccc1	none (no result: CYP2C19 inhib, CYP2C19 activ, CYP2C9 act, CYP2C9 inhib)
CCOC(=O)c1cccc(NC(=O)CSc2nc3cccnc3n2C)c1	CYP2C19 inhib 58.5
O=C(NCc1ccco1)C(c1ccncc1)N(CCC1=CCCCC1)C(=O)Cn1nnc2ccccc21 (stereo not given)	CYP2C19 inhib 51, CYP2C9 inhib 62
CCN(CC)C(=O)c1[nH]cnc1C(=O)N[C@@H](Cc1ccccc1)C(=O)OCc1ccccc1	none (no result: CYP2C19 inhib, CYP2C19 activ, CYP2C9 act, CYP2C9 inhib)
CCOc1ccccc1C(=O)OCC(=O)Nc1ccc(OC(F)F)cc1	CYP2C19 inhib 55
O=C(CN(C(=O)c1ccco1)c1cccc(F)c1)NCc1ccc(F)cc1	CYP2C19 inhib 78
Cc1ccc(CNn2cnnc2SCc2ccc(F)cc2)cc1	none (no result: CYP2C19 inhib, CYP2C19 activ, CYP2C9 act, CYP2C9 inhib)
O=c1c2ccccc2nc(CSc2nnnn2-c2ccccc2)n1-c1cccc(C(F)(F)F)c1	none
CC(C(=O)OCC(=O)Nc1ccc(S(=O)(=O)N2CCCCC2)cc1)N1C(=O)c2ccccc2C1=O (stereo not given)	Cav32 inh -5.7, CYP2C9 inhib 92
O=C(Nc1ccccc1C(=O)NCc1ccccc1)c1ccccc1	CYP2C9 inhib 54
Cc1ccc(C)c(NC(=O)CSc2nnc(-c3ccccc3C)o2)c1	Cav32 inh -5.5
CC1=CC(C)(C)Nc2ccccc21	none
Cc1ncc(S(=O)(=O)c2ccccc2)c(-c2ccc(Cl)cc2Cl)n1	CYP2C19 inhib 73.3
CC(=O)C1=C(O)C(=O)N(Cc2cccnc2)C1c1ccc(Cl)cc1Cl (stereo not given)	none (no result: CYP2C19 inhib, CYP2C19 activ, CYP2C9 act, CYP2C9 inhib)
CCc1cccc(NC(=O)Cn2cccc2)c1	CYP2C9 act 2
COc1ccc(-c2nc3n(n2)C(c2ccccc2)C2=C(CCCC2=O)N3)cc1OC (stereo not given)	none
O=C(NCCN1CCN(c2cccc(Cl)c2)CC1)C1CCCN(S(=O)(=O)c2cnc[nH]2)C1 (stereo not given)	none
O=C(Cn1c(O)c(/C=C2\C=Nc3ccc(Br)cc32)sc1=O)N1CCCC1	CYP2C19 inhib 70, CYP2C9 inhib 91 (no result: Cav32 inh)
CCOc1ccccc1-n1c(SCC(N)=O)nnc1-c1ccccc1	none
COc1ccc2c(c1OC)C(=O)N(c1cccc(C)c1)C2=O	CYP2C9 act 3.1
CCOC(=O)C1CCCN(C(=O)/C=C/c2cccc([N+](=O)[O-])c2)C1 (stereo not given)	none
CC(Sc1nnc(-c2cccs2)n1-c1ccccc1)C(=O)NCc1ccco1 (stereo not given)	CYP2C19 inhib 70.8, CYP2C9 inhib 82.2
CCOc1ccccc1NC(=O)c1cccc2c1C(=O)N(CCOC)C2	CYP2C19 inhib 67, CYP2C9 inhib 88
CCOP(=O)(O)c1ccccc1OCCCCCOc1ccccc1P(=O)(O)OCC	none
Cc1ccc2[nH]c3c(c2c1)CN(C(=O)CN1CC(C)OC(C)C1)CC3 (stereo not given)	CYP2C19 inhib 71
CCOc1cc(C2/C(=C(/O)c3ccc(OC(C)C)cc3)C(=O)C(=O)N2CCCOC)ccc1O (stereo not given)	none
CCNC(=O)CC1C(=O)N(c2ccc(F)cc2)C(=O)N1CCC(C)C (stereo not given)	none
O=C(COC(=O)c1ccccc1NC(=O)c1ccco1)Nc1ncc(Cl)cc1Cl	CYP2C9 inhib 64
